Experimental data from the supplement of paper PMC11732987, “Enantioselective OTUD7B fragment discovery through chemoproteomics screening and high-throughput optimisation” (Communications Chemistry, 2025).

Columns and labels:
Test in all cases: log2 ratio of Biotin-Ahx-Ub-VS probe labelling (fragment/DMSO); higher = less target engagement (more negative = stronger competition), active = hit call of the paper (q ≤ 0.05, log2 ratio ≤ -1)
Details in all cases: compound concentration: 200 uM; treatment time: 3 h
ALG13 = molecular target: T1, ALG13 (UniProt Q9NP73)
T1 sequence (whole entry): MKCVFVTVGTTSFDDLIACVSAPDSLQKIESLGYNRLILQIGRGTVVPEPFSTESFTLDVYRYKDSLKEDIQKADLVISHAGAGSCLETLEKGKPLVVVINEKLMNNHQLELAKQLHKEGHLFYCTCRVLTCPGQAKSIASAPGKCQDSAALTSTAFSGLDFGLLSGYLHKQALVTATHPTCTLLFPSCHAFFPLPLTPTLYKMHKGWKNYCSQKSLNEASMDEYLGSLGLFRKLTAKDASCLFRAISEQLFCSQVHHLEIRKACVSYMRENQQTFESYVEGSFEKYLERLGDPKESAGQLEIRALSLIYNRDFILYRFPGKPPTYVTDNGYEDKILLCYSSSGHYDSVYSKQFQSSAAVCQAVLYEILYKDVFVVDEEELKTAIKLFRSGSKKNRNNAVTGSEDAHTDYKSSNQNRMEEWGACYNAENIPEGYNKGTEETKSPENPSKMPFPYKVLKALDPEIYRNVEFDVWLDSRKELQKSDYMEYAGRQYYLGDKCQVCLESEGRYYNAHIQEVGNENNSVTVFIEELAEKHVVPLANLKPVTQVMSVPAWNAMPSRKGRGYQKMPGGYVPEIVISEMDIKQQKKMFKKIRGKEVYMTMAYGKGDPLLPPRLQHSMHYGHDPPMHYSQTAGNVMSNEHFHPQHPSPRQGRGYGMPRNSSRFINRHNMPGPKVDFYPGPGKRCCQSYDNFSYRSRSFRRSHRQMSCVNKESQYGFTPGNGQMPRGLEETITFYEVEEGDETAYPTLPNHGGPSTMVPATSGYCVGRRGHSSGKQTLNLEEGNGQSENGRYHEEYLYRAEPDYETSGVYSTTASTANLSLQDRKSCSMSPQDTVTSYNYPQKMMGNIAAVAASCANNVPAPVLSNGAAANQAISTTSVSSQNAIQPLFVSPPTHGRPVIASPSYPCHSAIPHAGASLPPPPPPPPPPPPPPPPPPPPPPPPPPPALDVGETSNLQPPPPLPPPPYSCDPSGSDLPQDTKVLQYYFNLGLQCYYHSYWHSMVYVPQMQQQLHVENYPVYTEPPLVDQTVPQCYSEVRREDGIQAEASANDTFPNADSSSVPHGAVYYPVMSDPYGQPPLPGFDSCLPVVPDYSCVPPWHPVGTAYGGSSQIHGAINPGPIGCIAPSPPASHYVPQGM
Summary of the method: (§1)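 Lysate from HEK293T cells, 495 µg per sample in Tris/CHAPS/IGEPAL buffer with protease inhibitors, was treated for 3 h in triplicate with fragment at 200 µM or vehicle. Biotin-Ahx-Ub-VS was next added at 0.5 µM final for 1 h. The labelled DUBs were enriched with NeutrAvidin, digested with LysC and trypsin, and run by diaPASEF LC-MS/MS, with values given as average log2 fragment/vehicle ratios by unpaired t-test on global-median-normalised Spectronaut quantities of proteins with ≥2 unique peptides.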

ATXN3 = ATXN3 (UniProt P54252)
Sequence of ATXN3 (P54252 whole entry): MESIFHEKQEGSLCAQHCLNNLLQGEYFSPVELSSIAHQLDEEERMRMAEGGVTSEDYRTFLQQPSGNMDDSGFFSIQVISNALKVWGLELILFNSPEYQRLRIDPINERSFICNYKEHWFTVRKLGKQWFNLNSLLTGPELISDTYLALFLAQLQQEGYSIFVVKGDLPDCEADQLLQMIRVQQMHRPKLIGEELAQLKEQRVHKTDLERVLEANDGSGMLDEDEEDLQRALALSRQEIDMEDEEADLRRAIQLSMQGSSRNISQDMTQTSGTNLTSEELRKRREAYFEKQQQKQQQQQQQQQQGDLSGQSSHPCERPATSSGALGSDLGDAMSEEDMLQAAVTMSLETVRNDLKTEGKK
Summary of the method: as §1

BAP1 = molecular target: T2, BAP1 (UniProt Q92560)
T2 sequence (whole entry): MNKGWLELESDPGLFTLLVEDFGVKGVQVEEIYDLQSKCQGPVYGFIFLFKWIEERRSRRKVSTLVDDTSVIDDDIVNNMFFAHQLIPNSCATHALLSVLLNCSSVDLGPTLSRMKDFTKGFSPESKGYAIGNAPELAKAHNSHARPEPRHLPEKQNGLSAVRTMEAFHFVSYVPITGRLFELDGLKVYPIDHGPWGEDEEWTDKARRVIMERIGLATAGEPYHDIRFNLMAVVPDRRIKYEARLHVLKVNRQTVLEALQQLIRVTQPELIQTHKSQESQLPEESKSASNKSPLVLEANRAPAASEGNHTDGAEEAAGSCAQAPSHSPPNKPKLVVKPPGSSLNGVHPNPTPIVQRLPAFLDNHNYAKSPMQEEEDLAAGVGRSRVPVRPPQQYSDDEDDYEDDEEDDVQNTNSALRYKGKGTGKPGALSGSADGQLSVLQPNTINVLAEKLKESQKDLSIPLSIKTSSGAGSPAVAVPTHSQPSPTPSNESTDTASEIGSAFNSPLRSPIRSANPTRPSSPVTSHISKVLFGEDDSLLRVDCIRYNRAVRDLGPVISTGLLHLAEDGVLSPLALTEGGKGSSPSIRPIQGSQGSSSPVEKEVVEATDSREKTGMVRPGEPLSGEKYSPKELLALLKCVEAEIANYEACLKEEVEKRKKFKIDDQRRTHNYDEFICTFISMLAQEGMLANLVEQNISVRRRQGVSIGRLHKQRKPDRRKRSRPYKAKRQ
Summary of the method: as §1

EIF3F = EIF3F (UniProt O00303)
Sequence of EIF3F (O00303 whole entry): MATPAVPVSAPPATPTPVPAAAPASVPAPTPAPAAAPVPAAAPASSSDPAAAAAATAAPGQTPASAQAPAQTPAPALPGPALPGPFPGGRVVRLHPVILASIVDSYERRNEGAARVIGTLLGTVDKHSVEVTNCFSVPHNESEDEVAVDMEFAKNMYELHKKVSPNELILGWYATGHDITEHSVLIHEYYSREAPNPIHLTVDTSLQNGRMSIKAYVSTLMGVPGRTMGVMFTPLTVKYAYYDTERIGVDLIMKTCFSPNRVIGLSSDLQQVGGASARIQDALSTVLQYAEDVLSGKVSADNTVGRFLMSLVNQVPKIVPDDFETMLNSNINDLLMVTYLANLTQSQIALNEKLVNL
Summary of the method: as §1

EIF3H = EIF3H (UniProt O15372)
Sequence of EIF3H (O15372 whole entry): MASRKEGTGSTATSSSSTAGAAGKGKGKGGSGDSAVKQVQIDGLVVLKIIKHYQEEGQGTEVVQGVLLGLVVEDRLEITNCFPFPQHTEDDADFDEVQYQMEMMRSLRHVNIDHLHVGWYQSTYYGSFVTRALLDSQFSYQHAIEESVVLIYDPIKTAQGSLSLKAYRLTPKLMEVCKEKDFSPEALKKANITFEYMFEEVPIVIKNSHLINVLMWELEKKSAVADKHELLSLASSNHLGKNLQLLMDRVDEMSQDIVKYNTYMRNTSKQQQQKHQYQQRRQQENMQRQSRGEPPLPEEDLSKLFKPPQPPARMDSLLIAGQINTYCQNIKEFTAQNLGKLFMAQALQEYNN
Summary of the method: as §1

FAM105A = molecular target: T3, FAM105A (UniProt Q9NUU6)
T3 sequence (whole entry): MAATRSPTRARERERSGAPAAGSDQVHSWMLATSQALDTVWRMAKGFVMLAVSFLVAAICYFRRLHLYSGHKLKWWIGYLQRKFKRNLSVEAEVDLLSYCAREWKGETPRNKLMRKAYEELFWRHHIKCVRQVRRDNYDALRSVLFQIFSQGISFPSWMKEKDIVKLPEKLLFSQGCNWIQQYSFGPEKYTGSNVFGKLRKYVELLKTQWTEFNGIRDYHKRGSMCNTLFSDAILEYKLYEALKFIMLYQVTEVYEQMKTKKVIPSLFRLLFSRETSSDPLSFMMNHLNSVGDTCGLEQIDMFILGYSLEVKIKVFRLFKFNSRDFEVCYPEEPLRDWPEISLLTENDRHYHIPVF
Summary of the method: as §1

OTUB1 = OTUB1 (UniProt Q96FW1)
Sequence of OTUB1 (Q96FW1 whole entry): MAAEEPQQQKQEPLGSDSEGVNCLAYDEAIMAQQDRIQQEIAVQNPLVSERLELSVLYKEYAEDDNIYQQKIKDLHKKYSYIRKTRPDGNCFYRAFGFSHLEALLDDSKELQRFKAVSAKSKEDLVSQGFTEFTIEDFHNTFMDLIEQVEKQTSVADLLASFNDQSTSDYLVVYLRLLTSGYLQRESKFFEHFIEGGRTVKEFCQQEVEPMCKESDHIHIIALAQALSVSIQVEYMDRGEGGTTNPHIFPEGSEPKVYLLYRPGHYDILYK
Summary of the method: as §1

OTUD4 = molecular target: T4, OTUD4 (UniProt Q01804)
T4 sequence (whole entry): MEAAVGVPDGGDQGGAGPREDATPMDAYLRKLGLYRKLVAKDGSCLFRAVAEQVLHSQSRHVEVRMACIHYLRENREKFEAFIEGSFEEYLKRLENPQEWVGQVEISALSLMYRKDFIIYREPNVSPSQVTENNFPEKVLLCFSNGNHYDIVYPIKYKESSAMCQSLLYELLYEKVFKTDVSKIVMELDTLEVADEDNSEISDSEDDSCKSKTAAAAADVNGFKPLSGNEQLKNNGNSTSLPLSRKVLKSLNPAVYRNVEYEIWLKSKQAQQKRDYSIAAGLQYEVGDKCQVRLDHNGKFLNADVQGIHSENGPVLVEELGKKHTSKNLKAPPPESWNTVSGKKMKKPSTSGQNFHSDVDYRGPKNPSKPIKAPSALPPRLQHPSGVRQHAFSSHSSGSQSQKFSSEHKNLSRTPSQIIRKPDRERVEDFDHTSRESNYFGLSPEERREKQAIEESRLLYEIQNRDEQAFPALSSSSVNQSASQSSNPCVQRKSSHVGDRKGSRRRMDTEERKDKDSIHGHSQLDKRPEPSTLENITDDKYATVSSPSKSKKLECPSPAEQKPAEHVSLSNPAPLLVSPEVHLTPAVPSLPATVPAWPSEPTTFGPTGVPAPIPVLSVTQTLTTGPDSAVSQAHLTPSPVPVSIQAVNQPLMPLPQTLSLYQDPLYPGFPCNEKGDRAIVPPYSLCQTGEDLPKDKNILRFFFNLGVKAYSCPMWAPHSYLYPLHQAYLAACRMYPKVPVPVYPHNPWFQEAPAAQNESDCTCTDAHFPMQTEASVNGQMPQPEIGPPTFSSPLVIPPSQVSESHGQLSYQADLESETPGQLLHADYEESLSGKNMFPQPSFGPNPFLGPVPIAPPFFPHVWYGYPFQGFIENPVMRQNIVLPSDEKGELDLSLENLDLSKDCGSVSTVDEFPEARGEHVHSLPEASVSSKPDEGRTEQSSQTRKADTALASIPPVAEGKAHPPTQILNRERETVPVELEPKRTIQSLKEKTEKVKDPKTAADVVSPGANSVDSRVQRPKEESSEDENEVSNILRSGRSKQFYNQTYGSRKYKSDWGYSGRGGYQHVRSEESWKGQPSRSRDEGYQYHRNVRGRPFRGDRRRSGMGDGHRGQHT
Summary of the method: as §1

OTUD5 = molecular target: T5, OTUD5 (UniProt Q96G74)
T5 sequence (whole entry): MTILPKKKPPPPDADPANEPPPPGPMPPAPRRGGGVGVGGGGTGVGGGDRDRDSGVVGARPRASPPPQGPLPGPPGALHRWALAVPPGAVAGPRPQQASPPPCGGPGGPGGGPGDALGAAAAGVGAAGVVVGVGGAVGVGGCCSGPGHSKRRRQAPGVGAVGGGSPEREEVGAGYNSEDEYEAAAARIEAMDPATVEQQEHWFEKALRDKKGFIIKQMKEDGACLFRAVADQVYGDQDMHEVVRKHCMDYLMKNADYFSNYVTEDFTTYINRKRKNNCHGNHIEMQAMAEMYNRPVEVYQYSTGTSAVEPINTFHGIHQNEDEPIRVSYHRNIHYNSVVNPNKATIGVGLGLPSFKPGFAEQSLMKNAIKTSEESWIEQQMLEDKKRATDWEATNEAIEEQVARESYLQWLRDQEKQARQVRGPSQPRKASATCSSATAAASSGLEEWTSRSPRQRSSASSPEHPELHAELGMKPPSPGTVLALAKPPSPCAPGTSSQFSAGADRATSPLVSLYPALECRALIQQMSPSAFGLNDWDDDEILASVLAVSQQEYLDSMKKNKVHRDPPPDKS
Summary of the method: as §1

Measured: log2 ratio of Biotin-Ahx-Ub-VS probe labelling

O=C(CCl)N1CCC[C@@H]1c1ccon1
active: ATXN3 -1.28 | BAP1 -2.4
inactive: ALG13 0.188 | EIF3F -0.585 | EIF3H 0.193 | FAM105A 0.198 | OTUB1 -0.236 | OTUD4 -0.381 | OTUD5 -0.427
